L3MBTL1 block – blocks human L3MBTL1. Q9Y468. AlphaScreen L3MBTL1–H3K9me1 peptide binding. Potency, µM (doses to about 57.1 µM), actives largely listed as inhibitors. 230,000 tested, 0.66% active. AID 485360; also: nearly all actives have a fitted effect of over 60% in size
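AlphaScreen proximity signal between nickel-chelate acceptor and streptavidin donor beads (final 10 ug/mL) reports binding of 50 nM L3MBTL1 to 75 nM biotin-H3 K9me1 peptide; complex incubated with compounds 30 min at room temperature; cefsulodin titration as control.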
JMJD2A Tudor inh – blocks the human JMJD2A Tudor domain; AlphaScreen JMJD2A-Tudor / H3K4me3 peptide binding; 390,000 tested, 4.4% active; AID 504339; Potency, µM (doses to about 114 µM), actives largely listed as inhibitors; also: nearly all actives have a fitted effect of over 50% in size
Target sequence (O75164 whole entry, looked up, the tested form may be a part): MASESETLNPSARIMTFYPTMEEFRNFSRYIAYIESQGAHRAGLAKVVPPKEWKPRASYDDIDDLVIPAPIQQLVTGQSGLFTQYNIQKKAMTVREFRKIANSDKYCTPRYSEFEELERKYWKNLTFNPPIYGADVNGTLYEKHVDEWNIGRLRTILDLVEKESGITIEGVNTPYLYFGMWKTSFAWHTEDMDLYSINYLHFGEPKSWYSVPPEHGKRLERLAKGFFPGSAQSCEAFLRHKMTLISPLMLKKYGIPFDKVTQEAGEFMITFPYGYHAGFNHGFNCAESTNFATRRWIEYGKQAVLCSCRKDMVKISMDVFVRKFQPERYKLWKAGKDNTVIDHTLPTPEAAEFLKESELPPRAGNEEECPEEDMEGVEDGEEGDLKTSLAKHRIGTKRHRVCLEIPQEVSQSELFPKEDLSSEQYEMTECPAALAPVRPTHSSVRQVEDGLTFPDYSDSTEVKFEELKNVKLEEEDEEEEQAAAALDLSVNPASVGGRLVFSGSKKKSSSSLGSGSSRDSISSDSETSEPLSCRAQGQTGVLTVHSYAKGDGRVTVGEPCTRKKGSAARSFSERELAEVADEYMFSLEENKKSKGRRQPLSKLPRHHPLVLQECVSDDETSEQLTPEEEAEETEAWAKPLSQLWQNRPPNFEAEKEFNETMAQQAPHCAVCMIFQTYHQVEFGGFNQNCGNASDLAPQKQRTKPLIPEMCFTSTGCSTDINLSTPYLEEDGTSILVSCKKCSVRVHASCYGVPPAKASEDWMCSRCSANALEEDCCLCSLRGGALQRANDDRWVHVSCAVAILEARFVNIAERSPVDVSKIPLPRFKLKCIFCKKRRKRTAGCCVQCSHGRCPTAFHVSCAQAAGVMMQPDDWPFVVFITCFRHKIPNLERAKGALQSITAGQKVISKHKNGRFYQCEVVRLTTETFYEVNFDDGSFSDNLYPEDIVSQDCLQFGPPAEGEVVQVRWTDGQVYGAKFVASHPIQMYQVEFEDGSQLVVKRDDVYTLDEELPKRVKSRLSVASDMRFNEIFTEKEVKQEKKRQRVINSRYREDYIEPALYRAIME
HP1b chromo inh – HP1-beta chromodomain-methylated histone interaction inhibition; 390,000 tested, 0.56% active; AlphaScreen HP1-beta / biotin-H3K9me3 peptide binding; AID 540317; Potency, µM (titrated, usually from 114 µM), most hits filed as inhibitors; also: nearly all actives have a fitted effect of over 70% in size
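AlphaScreen: HP1-beta (50 nM) preformed 30 min with biotin-H3(1-18)K9me3 peptide (50 nM) in PBS pH 7.4, 0.01% Tween-20. Compound added for 30 min at RT, then streptavidin donor/nickel chelate acceptor beads (10 ug/mL) for 30 min.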
BAZ2B inh – BAZ2B (human) inhibition | Potency, µM (top dose mostly 114 µM), hits mostly inhibitors | AlphaScreen BAZ2B-H3K14Ac peptide displacement | Q9UIF8 | 360,000 tested, 4.4% active | AID 504333; also: nearly all actives have a fitted effect of over 60% in size
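Complex of BAZ2B and biotin-H3K14Ac (50 nM apiece) forms over 30 min at RT, then faces library compounds up to 110 uM for another 30 min; AlphaScreen beads added, 20 min dark incubation, luminescence read.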
G9a block – G9a (human) methyltransferase inhibition | G9a H3K9 monomethylation, AlphaScreen, 2 h | 350,000 tested, 8.8% active | Q96KQ7 | Potency, µM (doses to about 102 µM), actives largely listed as inhibitors; also: nearly all actives have a fitted effect of over 75% in size
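AlphaScreen detection with an anti-monomethyl H3K9 antibody quantified product after a 2 h room-temperature reaction containing 500 nM biotinylated H3K9 peptide, 20 µM SAM and 20 nM enzyme, which had been preincubated 15 min with compound.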
PI5P4K alpha inh – blocks human PI5P4K alpha kinase activity; P48426; PI5P4Kalpha enzyme, ADP-Glo luminescence, 60 min; stronger effect = lower value; 330,000 tested, 1.2% active; max response, %; active = max response of -50% or lower; inconclusive = between -30% and -50%; inactive = -30% or higher; also: value at the top dose of about 77 µM
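Reactions run in 0.038 M HEPES pH 7.4, 0.28 mM EGTA, 0.1% CHAPS and 5% DMSO, with PI5P4Kalpha, substrate, compound and 5 microM ATP final, one hour at room temperature. Readout is ADP-Glo luminescence.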
Each line names hits and unclear results; the compound was inactive in the other large screens. Rows were chosen to be rich in hits. Some 11% of all compounds tested hit in one or more screens of this group. Unless noted, calls follow the shape of the dose curve; as a rule, active = well fitted inhibition curve with a large enough effect; inconclusive = small, poorly fitted or top-dose-only effect; inactive = no such curve, though single readings can be large or run the other way.

COc1ccc(C2C3=C(N=CN(CCN4CCOCC4)C3N)Oc3ccccc32)cc1OC (stereo unspecified)	none (no result: L3MBTL1 block, HP1b chromo inh, BAZ2B inh, G9a block, PI5P4K alpha inh)
COc1cc(C#Cc2c(-c3cncn3C)n(C)c3ccc(-c4ccc5cc[nH]c5c4)cc23)cc(OC)c1	JMJD2A Tudor inh inconclusive (no result: BAZ2B inh, G9a block)
CC1(C)c2ssc(=S)c2-c2ccccc2N1C(=O)CSC1=NCCS1	L3MBTL1 block 14.1µM, JMJD2A Tudor inh 8.91µM, HP1b chromo inh inconclusive, BAZ2B inh 25.1µM, G9a block 25.1µM (no result: PI5P4K alpha inh)
CCc1ccccc1Nc1sc(C(=O)c2ccccc2)c(N)c1S(=O)(=O)c1ccccc1	none (no result: L3MBTL1 block, PI5P4K alpha inh)
COCCSc1ccccc1C(=O)NCCc1ccccc1	G9a block 18µM
CCc1ccc(NC(=O)CC2C(=O)N(c3ccc(OC)cc3)C(=O)N2Cc2ccc(OC)cc2)cc1 (stereo unspecified)	none (no result: L3MBTL1 block, PI5P4K alpha inh)
CSc1nnc(NC(=O)c2ccc3c(c2)OCO3)s1	G9a block 28µM (no result: L3MBTL1 block)
c1ccc2c(c1)OCC(c1nnc3sc(-c4cnccn4)nn13)O2 (stereo unspecified)	G9a block 7.9µM (no result: PI5P4K alpha inh)
COc1cc(CN2CCNC(=O)C2CC(=O)NCc2csc(C(C)C)n2)cc(OC)c1 (stereo unspecified)	none (no result: G9a block)
CCOC(=O)C(C(=O)OCC)c1cc(Br)c2noc3c2c1C(=O)c1ccccc1-3	L3MBTL1 block inconclusive, JMJD2A Tudor inh 50µM, HP1b chromo inh inconclusive, BAZ2B inh 7.9µM, G9a block 2.5µM
CC(=O)C1=C(c2cccc([N+](=O)[O-])c2)N(C(C)=O)n2c(C)nnc2S1	BAZ2B inh inconclusive, G9a block 10µM (no result: L3MBTL1 block)
CCn1c(CSc2nnc(C)n2-c2ccccc2)nc2cc(S(=O)(=O)N(C)C)ccc21	none
COc1cc(Nc2nc3ccccc3nc2NS(=O)(=O)c2ccc([N+](=O)[O-])cc2)cc(OC)c1OC	JMJD2A Tudor inh inconclusive, BAZ2B inh 7.9µM (no result: L3MBTL1 block, G9a block)
O=C(CCN1C(=O)/C(=C/c2ccc(Cl)cc2)SC1=S)Nc1ccc(C(=O)O)cc1	JMJD2A Tudor inh inconclusive, HP1b chromo inh 70.8µM, G9a block inconclusive (no result: L3MBTL1 block)
N=c1ccn2c(n1)OC1C(O)[C@@H](CO)O[C@H]12 (stereo partly specified)	none (no result: L3MBTL1 block, BAZ2B inh, G9a block, PI5P4K alpha inh)
O=C(C1=C(O)C(=O)N(c2ncccn2)C1c1cccc(Cl)c1)c1ccco1 (stereo unspecified)	BAZ2B inh inconclusive, G9a block 18µM (no result: L3MBTL1 block, PI5P4K alpha inh)
C=CCn1c(-c2ccccn2)n[nH]c1=S	none (no result: L3MBTL1 block, JMJD2A Tudor inh, HP1b chromo inh, BAZ2B inh, G9a block)
CC(=O)c1cccc(OCC(O)CNCCc2ccc(Cl)cc2)c1 (stereo unspecified)	JMJD2A Tudor inh inconclusive, BAZ2B inh 20µM, G9a block inconclusive (no result: L3MBTL1 block)
COc1ccccc1NC(=O)Cn1nc(-c2ccc(Cl)cc2)c2ccccc2c1=O	G9a block 10µM (no result: L3MBTL1 block)
Cc1ccccc1Cn1c(C)c(CNCCCc2ccccc2)c(C(=O)O)c1C	none (no result: L3MBTL1 block, PI5P4K alpha inh)
Cc1cnc(CNc2ncncc2-c2cccnc2)cn1	none (no result: L3MBTL1 block, JMJD2A Tudor inh, HP1b chromo inh, BAZ2B inh, PI5P4K alpha inh)
c1ccc(CCNc2nnnn2-c2ccccc2)cc1	none (no result: G9a block)
Cc1ccc(NC(=O)Cn2cc(S(=O)(=O)N3CCN(c4ccccc4F)CC3)c3ccccc3c2=O)cc1F	none (no result: L3MBTL1 block, PI5P4K alpha inh)
CC(C)(C)CN1CCNC(=O)C1CC(=O)NCc1cccc(-n2cccn2)c1 (stereo unspecified)	none (no result: G9a block)
Cc1ccc(C)c(N2CCN(C(=O)c3cc4sccc4n3C)CC2)c1	JMJD2A Tudor inh inconclusive, BAZ2B inh inconclusive, G9a block inconclusive (no result: PI5P4K alpha inh)
O=C(O)c1ccccc1NS(=O)(=O)c1ccc(NN=Cc2ccc(F)cc2)c([N+](=O)[O-])c1	JMJD2A Tudor inh 44.7µM, HP1b chromo inh inconclusive, PI5P4K alpha inh -57.8 (no result: BAZ2B inh, G9a block)
CC1=CC(C)(C)N(C(=O)CSc2nnc(N)s2)c2cc(C)c(C)cc21	none (no result: PI5P4K alpha inh)
O=C(COc1ccc(Cl)cc1Cl)Nc1ccc(C(=O)Nc2ccccc2C(=O)O)cc1	JMJD2A Tudor inh 50µM, HP1b chromo inh inconclusive, BAZ2B inh 50µM, PI5P4K alpha inh -57 (no result: L3MBTL1 block, G9a block)
Cc1c(C(=O)Nc2ccc(C(C)C)cc2)sc2nc[nH]c(=O)c12	none (no result: L3MBTL1 block, PI5P4K alpha inh)
COC(=O)/C(=C/Nc1ccc(O)cc1)[N+](=O)[O-]	JMJD2A Tudor inh inconclusive, G9a block 2µM (no result: L3MBTL1 block)
c1ccc2c(c1)ncn2CCCOc1ccc2c(c1)CCC2	none (no result: L3MBTL1 block, PI5P4K alpha inh)
COc1ccc(C(=O)N2CCN(Cc3cc(OC)ccc3OC)CC2)cc1	JMJD2A Tudor inh 50µM, HP1b chromo inh inconclusive, BAZ2B inh inconclusive, G9a block 32µM
Fc1ccc(-c2nnc3sc(C4COc5ccccc5O4)nn23)cc1 (stereo unspecified)	none (no result: PI5P4K alpha inh)
CNC(=S)Nc1cc(S(=O)(=O)Nc2cc(Cl)ccc2Cl)ccc1N1CCCC1	JMJD2A Tudor inh inconclusive, G9a block 50µM (no result: L3MBTL1 block)
